This passage reports SARS-CoV-2 infection rate results from the supplement of paper PMC13380429.

A number with no mark means an inactive call.

The test system of the assay is Vero E6 infected with SARS-CoV-2. Description: SARS-CoV-2 infection rate relative to infected DMSO; higher = more infection, active = 60 or less. The conditions noted are these: 24 h.
On to `Oc1cc(O)c2c(c1)O[C@H](c1ccc(O)c(O)c1)[C@H](O)[C@H]2c1c(O)cc(O)c2c1O[C@H](c1ccc(O)c(O)c1)[C@H](O)C2` [procyanidin-B-2] (10 µM), for which the SARS-CoV-2 infection rate was 106%. The figure for `COc1cc2ncnc(Nc3ccc(F)c(Cl)c3)c2cc1NC(=O)/C=C/CN1CCCCC1` [dacomitinib] (0.833333 µM) is 103%; for `Cc1cnc(CNC(=O)c2c(=O)c3ccc(N4CCCN(C)CC4)nc3n3c2sc2ccccc23)cn1` (0.833333 µM) it is 109%; for `O=C(O)/C=C\c1c[nH]cn1` [cis-Urocanic acid] (10 µM) it is 104%. The figure for `N=C(N)c1ccc(/C=C/c2ccc(C(=N)N)cc2O)cc1` [hydroxystilbamidine] (10 µM) is 109%; for `O=C(/C=C/C=C/c1ccc2c(c1)OCO2)N1CCCCC1` [piperine] (10 µM) it is 97.5%. The figure for `CC(C)C[C@H](NC(=O)[C@@H](O)[C@H](N)Cc1ccccc1)C(=O)O` [ubenimex] (10 µM) is 96%. Turning to `COc1ccc2c(Oc3ccc(NC(=O)c4c(C)n(CC(C)(C)O)n(-c5ccccc5)c4=O)nc3)ccnc2c1` (10 µM), the SARS-CoV-2 infection rate is 98%. Take `CC(C)C[C@@H](N)C(=O)N[C@H]1C(=O)N[C@@H](CC(N)=O)C(=O)N[C@H]2C(=O)N[C@H]3C(=O)N[C@H](C(=O)N[C@H](C(=O)O)c4cc(O)cc(O)c4-c4cc3ccc4O)[C@H](O)c3ccc(c(Cl)c3)Oc3cc2cc(c3O[C@@H]2O[C@H](CO)[C@@H](O)[C@H](O)[C@H]2O[C@H]2C[C@](C)(N)[C@H](O)[C@H](C)O2)Oc2ccc(cc2Cl)[C@H]1O` [norvancomycin] (10 µM): the SARS-CoV-2 infection rate is 100%. For `c1ccc2c(Cc3c[nH]c4ccccc34)c[nH]c2c1` [3,3'-diindolylmethane] (10 µM), the SARS-CoV-2 infection rate was 113%. With `CC(C)(C=O)Cc1cc(C(C)(C)C)c(O)c(C(C)(C)C)c1` (10 µM) the figure was 94%; with `c1ccc([C@@H]2C[C@H]2NC2CCNCC2)cc1` (10 µM), 114%; with `C[C@](O)(COc1ccc(C#N)cc1)C(=O)Nc1ccc(C#N)c(C(F)(F)F)c1` [ostarine] (10 µM), 112%.

`CC(CC(C(N)=O)(c1ccccc1)c1ccccc1)N(C)C` (stereo not drawn) [aminopentamide] (10 µM): the SARS-CoV-2 infection rate was 104%. On to `NC/C(=C/F)CCc1ccc(F)cc1` [mofegiline] (10 µM), for which the SARS-CoV-2 infection rate is 115%. With `Cc1csc(-c2nnc(Nc3ccc(Oc4ncccc4-c4ccnc(N)n4)cc3)c3ccccc23)c1` (0.833333 µM) the figure was 19.5% (active). For the molecule `OCc1cncc(F)c1` [5-fluoro-3-pyridyl-methanol] (10 µM), the SARS-CoV-2 infection rate was 102%. As for `C[N+]1(C)[C@@H]2CC[C@H]1C[C@@H](OC(=O)C(CO)c1ccccc1)C2` (stereo partly drawn) [methylatropine-nitrate] (10 µM), the SARS-CoV-2 infection rate is 104%.

Turning to `COCc1c(-c2ccc(NC(=O)Nc3cc(C(F)(F)F)ccc3F)c(F)c2)c2c(N)ncnn2c1CN1CCOCC1` (0.833333 µM), the SARS-CoV-2 infection rate was 96.5%. The figure for `Cc1cc(F)c(Nc2ncnc3cc(OCc4ccccc4)ccc23)cc1O` (10 µM) is 99%; for `NS(=O)(=O)C#Cc1ccccc1` [pifithrin-mu] (0.833333 µM) it is 92%; for `C[C@@H](NCCCc1cccc(C(F)(F)F)c1)c1cccc2ccccc12` [cinacalcet] (10 µM) it is 20% (active). For `COC(=O)N[C@H](C(=O)N1CCC[C@H]1C(=O)Nc1ccc([C@@H]2CC[C@@H](c3ccc(NC(=O)[C@@H]4CCCN4C(=O)[C@@H](NC(=O)OC)C(C)C)cc3)N2c2ccc(C(C)(C)C)cc2)cc1)C(C)C` [ombitasvir] (10 µM), the SARS-CoV-2 infection rate was 113%.

With `CCN(CC)CCOC(=O)c1cc(Cl)c(N)cc1OC` (10 µM), the SARS-CoV-2 infection rate was 104%. Take `COc1cc(/C=C/C(N)=O)cc(OC)c1OC` [cintriamide] (10 µM): the SARS-CoV-2 infection rate is 110%. With `COc1cc(Oc2ccnc3cc(OC)c(OC)cc23)ccc1NC(=O)NC(C)c1nccs1` (stereo not drawn) (10 µM) the figure was 101%; with `O=C(O)C(Cl)Cl` [dichloroacetate] (10 µM), 88.5%; with `CC1(C)S[C@@H]2[C@H](NC(=O)C(C(=O)O)c3ccccc3)C(=O)N2[C@H]1C(=O)O` (stereo partly drawn) [carbenicillin] (10 µM), 104%.
